Data from the supplement of paper PMC8728848.
This is one part of a sample in which the strongest signals are shown more often than they occur.

Experiments:
Assay in all cases: glycan array binding signal (z-score within array); higher = stronger binding
Settings in all cases: glycan notation: IUPAC condensed, linker removed
[1] = target: Fuc(a1-2)Gal
Summary of the method: (§1)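 The Consortium for Functional Glycomics database supplied 3228 glycan arrays, of which those lacking an available protein sequence were dropped. The binding signal, a within-array Z-score, was averaged across arrays of the same protein sequence and across linkers. Negative scores can be read as non-binding.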

[2] = target: Fuc(a1-2)Gal(b1-4)GlcNAc(b1-2)Man(a1-3)[Fuc(a1-2)Gal(b1-4)GlcNAc(b1-2)Man(a1-6)]Man(b1-4)GlcNAc(b1-4)GlcNAc
Summary of the method: as §1

[3] = target: Fuc(a1-2)Gal(b1-4)GlcNAc(b1-6)GalNAc
Summary of the method: as §1

[4] = target: Fuc(a1-2)Gal(b1-4)[Fuc(a1-3)]GlcNAc(b1-3)[Neu5Ac(a2-6)Gal(b1-4)GlcNAc(b1-6)]Gal(b1-4)Glc
Summary of the method: as §1

[5] = target: Fuc(a1-2)[Gal(a1-3)]Gal
Summary of the method: as §1

[6] = target: Fuc(a1-2)[Gal(a1-3)]Gal(b1-4)GlcNAc(b1-2)Man(a1-3)[Fuc(a1-2)[Gal(a1-3)]Gal(b1-4)GlcNAc(b1-2)Man(a1-6)]Man(b1-4)GlcNAc(b1-4)[Fuc(a1-6)]GlcNAc
Summary of the method: as §1

[7] = target: Fuc(a1-2)[GalNAc(a1-3)]Gal(b1-3)GalNAc(b1-3)Gal(a1-4)Gal(b1-4)Glc
Summary of the method: as §1

[8] = target: Fuc(a1-2)[GalNAc(a1-3)]Gal(b1-3)GlcNAc(b1-2)Man(a1-3)[Fuc(a1-2)[GalNAc(a1-3)]Gal(b1-3)GlcNAc(b1-2)Man(a1-6)]Man(b1-4)GlcNAc(b1-4)[Fuc(a1-6)]GlcNAc
Summary of the method: as §1

[9] = target: Fuc(a1-2)[GalNAc(a1-3)]Gal(b1-4)GlcNAc(b1-2)Man(a1-3)[Fuc(a1-2)[GalNAc(a1-3)]Gal(b1-4)GlcNAc(b1-2)Man(a1-6)]Man(b1-4)GlcNAc(b1-4)GlcNAc
Summary of the method: as §1

[10] = target: Fuc(a1-3)[Gal(b1-4)]Glc6S
Summary of the method: as §1

[11] = target: Fuc(a1-3)[Gal3S(b1-4)]GlcNAc6S
Summary of the method: as §1

[12] = target: Gal(a1-3)Gal(b1-3)GlcNAc(b1-3)GalNAc
Summary of the method: as §1

[13] = target: Gal(a1-3)Gal(b1-3)[Fuc(a1-4)]GlcNAc(b1-2)Man(a1-3)[Gal(a1-3)Gal(b1-3)[Fuc(a1-4)]GlcNAc(b1-2)Man(a1-6)]Man(b1-4)GlcNAc(b1-4)GlcNAc
Summary of the method: as §1

[14] = target: Gal(a1-3)Gal(b1-4)Glc
Summary of the method: as §1

[15] = target: Gal(a1-3)Gal(b1-4)GlcNAc(b1-3)GalNAc
Summary of the method: as §1

[16] = target: Gal(a1-3)Gal(b1-4)[Fuc(a1-3)]GlcNAc
Summary of the method: as §1

[17] = target: Gal(a1-4)Gal(b1-4)Glc
Summary of the method: as §1

[18] = target: Gal(a1-4)Gal(b1-4)GlcNAc(b1-2)Man(a1-3)[Gal(a1-4)Gal(b1-4)GlcNAc(b1-2)Man(a1-6)]Man(b1-4)GlcNAc(b1-4)GlcNAc
Summary of the method: as §1

[19] = target: Gal(a1-4)Gal(b1-4)GlcNAc(b1-3)Gal(b1-4)Glc
Summary of the method: as §1

[20] = target: Gal(b1-3)Gal(b1-4)GlcNAc
Summary of the method: as §1

[21] = target: Gal(b1-3)GalNAc
Summary of the method: as §1

[22] = target: Gal(b1-3)GlcNAc(b1-3)Gal(b1-4)GlcNAc(b1-2)Man(a1-3)[Gal(b1-3)GlcNAc(b1-3)Gal(b1-4)GlcNAc(b1-2)Man(a1-6)]Man(b1-4)GlcNAc(b1-4)GlcNAc
Summary of the method: as §1

[23] = target: Gal(b1-3)GlcNAc6S
Summary of the method: as §1

[24] = target: Gal(b1-3)[Fuc(a1-4)]GlcNAc(b1-2)Man
Summary of the method: as §1

[25] = target: Gal(b1-4)Glc6S
Summary of the method: as §1

[26] = target: Gal(b1-4)GlcNAc
Summary of the method: as §1

[27] = target: Gal(b1-4)GlcNAc(b1-2)[Gal(b1-4)GlcNAc(b1-6)]Man(a1-6)[Gal(b1-4)GlcNAc(b1-2)Man(a1-3)]Man(b1-4)GlcNAc(b1-4)GlcNAc
Summary of the method: as §1

[28] = target: Gal(b1-4)GlcNAc(b1-3)Gal(b1-4)GlcNAc(b1-2)Man(a1-3)[Gal(b1-4)GlcNAc(b1-3)Gal(b1-4)GlcNAc(b1-2)Man(a1-6)]Man(b1-4)GlcNAc(b1-4)[Fuc(a1-6)]GlcNAc
Summary of the method: as §1

[29] = target: Gal(b1-4)GlcNAc(b1-3)Gal(b1-4)GlcNAc(b1-3)Gal(b1-4)GlcNAc(b1-3)Gal(b1-4)GlcNAc(b1-3)Gal(b1-4)GlcNAc(b1-3)Gal(b1-4)GlcNAc(b1-2)Man(a1-3)[Gal(b1-4)GlcNAc(b1-3)Gal(b1-4)GlcNAc(b1-3)Gal(b1-4)GlcNAc(b1-3)Gal(b1-4)GlcNAc(b1-3)Gal(b1-4)GlcNAc(b1-3)Gal(b1-4)GlcNAc(b1-2)Man(a1-6)]Man(b1-4)GlcNAc(b1-4)GlcNAc
Summary of the method: as §1

[30] = target: Gal(b1-4)GlcNAc(b1-3)[Gal(b1-4)GlcNAc(b1-6)]Gal(b1-4)GlcNAc
Summary of the method: as §1

[31] = target: Gal3S(b1-3)[Fuc(a1-4)]GlcNAc
Summary of the method: as §1

B1: Mincle (Bos taurus) (protein)
chain: MNSSTSPASQTERRCFSFQLFSWAIAGTSILLLSACFITRCVVTYSIFQLCDEKKFQPPGDSMELSCYNDGSGSVKNCCPLKWFHFQSSCYLFSPDTMSWRASLKNCSSMGAHLVVINTQEEQEFLYYTKPRKKEFYIGLTDQVTEGQWQWVDGTPFTKSLSFWDAGEPNNLVIVEDCATIRDSSNPRQNWNDVPCFFNMFRVCEMPERKI
glycan array binding signal (z-score) [1]: 3.49 | glycan array binding signal (z-score) [2]: 1.4 | glycan array binding signal (z-score) [3]: -0.168 | glycan array binding signal (z-score) [4]: -0.411 | glycan array binding signal (z-score) [5]: -0.737 | glycan array binding signal (z-score) [6]: -0.601 | glycan array binding signal (z-score) [7]: -0.374 | glycan array binding signal (z-score) [8]: 0.364 | glycan array binding signal (z-score) [9]: 0.419 | glycan array binding signal (z-score) [10]: -0.342 | glycan array binding signal (z-score) [11]: -0.116 | glycan array binding signal (z-score) [12]: 0.019 | glycan array binding signal (z-score) [13]: 1.26 | glycan array binding signal (z-score) [14]: 0.058 | glycan array binding signal (z-score) [15]: -0.713 | glycan array binding signal (z-score) [16]: -0.559 | glycan array binding signal (z-score) [17]: -0.565 | glycan array binding signal (z-score) [18]: 0.919 | glycan array binding signal (z-score) [19]: -0.763 | glycan array binding signal (z-score) [20]: -0.462 | glycan array binding signal (z-score) [21]: -0.37 | glycan array binding signal (z-score) [22]: 0.271 | glycan array binding signal (z-score) [23]: -0.773 | glycan array binding signal (z-score) [24]: 1.34 | glycan array binding signal (z-score) [25]: 0.6 | glycan array binding signal (z-score) [26]: -0.249 | glycan array binding signal (z-score) [27]: -0.55 | glycan array binding signal (z-score) [28]: 1.11 | glycan array binding signal (z-score) [29]: 0.667 | glycan array binding signal (z-score) [30]: -1.01 | glycan array binding signal (z-score) [31]: 3.35
